Screening data: PubChem BioAssay, National Center for Advancing Translational Sciences (NCATS)
Many of the other results were omitted from the sample, so hits are more common in it than they were.
IkB signaling: suppresses IkB signaling in ABC-DLBCL reporter cells; ABC-DLBCL IkBa-CBG/CBR dual luciferase ratio, 4 h; response scale: scaled: untreated 0%, proteasome inhibitor 100%; Potency, µM (titrated, usually from 57.1 µM), without a hit: at the top dose IkBa stabilization activation; 0.04% of 110,000 active; active = well fitted curve in the direction sought with a large enough effect in the signal ratio, not every such curve was filed as active; inconclusive = small, poorly fitted or top-dose-only effect, or a change in a side signal; the % refers to the signal ratio;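 also: potency is read from the fitted curve at half-maximal effect; the direction sought is a rising ratio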
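Curves were fitted separately to fusion (green), unfused (red) and ratio luminescence, then classed by r2, magnitude and activity. Cells: OCI-Ly3, 4 h compound plus doxycycline at 37C; 10 uM MG-132 defined full response.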
ERK AVP inh: vasopressin-driven ERK pathway inhibition. HEK293-V1b, vasopressin-stimulated pERK AlphaScreen. 0.99% of 72,000 active. Potency, µM (highest dose often 57.5 µM), without a hit: at the top dose activity, negative = inhibition, usual class: inhibitors; also: potency is read from the fitted curve at half-maximal effect; % is scaled to controls: 0 for no effect and ±100 for the full control effect; nearly all actives have a fitted effect of over 55% in size
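Phosphorylated ERK1/2 detected via AlphaScreen bead proximity in lysates of V1b-expressing HEK293 cells given 25 nM vasopressin for 5 min after 30 min compound exposure (37 °C). AC50 from Hill equation; basal DMSO 0%, vasopressin 100%.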
HBB splicing: alters splicing of the hemoglobin beta chain; HBB splicing reporter cell assay, activation; EGFP reporter with mutant IVS2-654 intron; response scale: normalised to 500 nM splice-correcting PNA; Potency, µM (top dose mostly 46.1 µM), for inactives: at the highest dose activation, most hits filed as activators; 0.06% of 65,000 active; AID 925; also: potency is read from the fitted curve at half-maximal effect; 0% is about no effect
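HeLa cells stably expressing EGFP interrupted by mutant beta-globin intron 2 (IVS2-654), 500/well in 2% FCS. Treated with compound for 2 days at 37C. Splicing correction scored as total well GFP intensity (488 nm excitation, 500-520 nm emission); 500 nM antisense PNA served as control.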
Epigenetic mod: epigenetic GFP locus derepression in mouse cells | 0.09% of 68,000 active | mouse C127i GFP locus derepression, cytometry, 30 h | AID 597 | Potency, µM (highest dose often 46.1 µM), for the others: at the highest dose GFP derepression (activation); also: % of control where 0% means no effect
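Murine C127i mammary cells carrying a silenced, stably integrated CMV-driven GFP reporter were treated with compound for 30 hours at 37 C. After PBS washes, GFP-positive cells were counted by laser-scanning microplate cytometry.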
CRE-bla Fsk: alters forskolin-stimulated CRE reporter signaling in CHO cells; CHO CRE-bla reporter (cAMP response element driving beta-lactamase), forskolin EC10, beta-lactamase ratio; Potency, µM (doses to about 38.2 µM), inactives show at the top dose activity change, negative = inhibition, usual class: activators; 2.5% of 71,000 active; AID 662; active = well fitted activation curve with a large enough effect in the signal ratio, with a control signal flat, not every such curve was filed as active; inconclusive = small, poorly fitted or top-dose-only effect, or effect the other way, or a change in a side signal; the % refers to the signal ratio; also: potency is read from the fitted curve at half-maximal effect; % of control where 0% means no effect
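Reporter-gene assay: CHO cells with beta-lactamase behind cAMP responsive elements, co-treated with compound and EC10 NKH 477 for 3 hours at 37 degrees Celsius. Activity came from the 460/530 nm CCF4 emission ratio.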
CHO tox 24h: CHO cell toxicity at 24 h by ATP luminescence. 120 tested, under 10 active. activity, negative = viability loss, % at 46.1 µM. AID 905. shares compounds with CRE-bla Fsk. CRE-bla CHO viability, ATP luminescence, 24 h
CHO tox 40h: cytotoxicity in CRE-bla CHO cells at 40 h. shares compounds with CRE-bla Fsk. CRE-bla CHO viability, ATP luminescence, 40 h. Potency, µM, for inactives: max response, usual class: inhibitors. 120 tested, under 10 active
CRE-luc potent: confirmation of CRE signaling potentiators in HEK293 CREB reporter cells; 80% of 120 active; Potency, µM (top dose mostly 38.3 µM), for inactives: top-dose activity, positive = activation, usual class: activators; shares compounds with CRE-bla Fsk; HEK293 CRE-luc2P, NKH477 EC10 potentiation, luminescence, 4 h
An asterisk follows results filed as active; ? = inconclusive; / = not tested or not shown; [ ] = dose if it differs, or a comment. Unless noted, calls follow the shape of the dose curve; as a rule, active = well fitted curve in the direction sought with a large enough effect; inconclusive = small, poorly fitted or top-dose-only effect, or another doubt; inactive = no such curve, though single readings can be large; an effect the other way counts as inactive or inconclusive.

SMILES	IkB signaling	ERK AVP inh	HBB splicing	Epigenetic mod	CRE-bla Fsk	CHO tox 24h	CHO tox 40h	CRE-luc potent
COc1cccc(-c2ccc3ncnc(NCCc4c[nH]c5ccc(OC)cc45)c3c2)c1	-7%[11.4 µM]	-13%	0%	6%[9.22 µM]	2%	/	/	/
CCN(C(=O)c1cn(C)c(=O)c2cc(OC)c(OC)cc12)c1cc(OC)ccc1OC	1%	18%	2%	-1%	29%	1	-8%	13µM*
COc1ccc(Oc2ncc3nc(-c4ccc(OC)cc4)c(=O)n(CCC#N)c3n2)cc1	3%[11.4 µM]	-6%	0%	6%[9.22 µM]	?	/	/	/
Cn1c(C(=O)NCCCN2CCCC2=O)cc2c(=O)n(C)c3ccccc3c21	1%	?	-1%	/	4µM*	-8	-21%	13µM*
CCc1nc(SCC(=O)N2CCc3ccccc32)c2oc3ccccc3c2n1	0%	-7%	3%[0.369 µM]	2%	2%	9	-4%	14µM*
Cc1ncc(COP(=O)(O)O)c(C)c1O	0%[11.4 µM]	8%[11.5 µM]	1%[9.22 µM]	2%[9.22 µM]	8%[7.6 µM]	/	/	/
Cn1cc(-c2cc3n(n2)CCC(=O)N3CCCC(=O)NCc2ccccc2)c2ccccc21	-2%	/	/	/	/	/	/	/
Cn1nc(-c2ccc(N3CCOCC3)c(NS(=O)(=O)c3ccccc3)c2)c2ccccc2c1=O	2%	-17%	1%	-4%	2µM*	?	?	?
CCn1cc(C(=O)Nc2ccc3c(c2)OCCO3)c2cc(OC)c(OC)cc2c1=O	?	/	0%	/	1.3µM*	-8	-18%	0.71µM*
CC1(C)Cc2c(sc3nc(SCC#N)n(C4CCCCC4)c(=O)c23)CO1	/	/	/	-6%[20.6 µM]	/	-11	-20%	0.63µM*
CN(C)c1ncc2nc(-c3cccc(C#N)c3)c(=O)n(C[C@H]3CCCO3)c2n1	-4%[11.4 µM]	-19%	2%	6%[9.22 µM]	?	/	/	/
CCN(CC)c1ccc2cc(-c3nc(-c4ccc(Cl)cc4Cl)cs3)c(=O)oc2c1	0%	/	/	/	/	/	/	/
CCOC(=O)C1CCCN(C(=O)c2cnn3c(C(F)(F)F)cc(-c4ccccc4)nc23)C1 (configuration not stated)	-5%	4%	1%	-3%	?	/	/	/
Cc1nn(-c2ccccc2)c2sc(C(=O)N3CCCCC3)cc12	?	20%	0%[57.5 µM]	-2%	3.2µM*	-18	?	10µM*
Cc1nc(SCC(=O)Nc2ccccc2)c2oc3ccccc3c2n1	1%	-3%	-1%[57.5 µM]	0%	0.5µM*	-18	-18%	5µM*
Cc1cc(-c2nnc3n2N=C(c2ccc(-c4ccccc4)cc2)CS3)n[nH]1	?	-8%	4%[0.369 µM]	-5%	?	-30	?	1.6µM*
Cc1ccccc1-c1nccc(NCc2cccnc2)n1	-1%[11.4 µM]	?	-1%	-3%[9.22 µM]	?	/	/	/
CCOC(=O)c1c(C)[nH]c(C(C)=O)c1C	3%	?	2%	0%	?	/	/	/
O=C(Cc1ccccc1)Nc1sc2c(c1C(=O)Nc1ccc(Br)cc1)CCCC2	-1%	/	/	/	/	/	/	/
Cc1cc(C)nc(N2CCN(c3nc(C)nc4c3oc3ccccc34)CC2)n1	-2%	-1%	2%[57.5 µM]	-2%	0%	5	-5%	3.2µM*
Cc1cc(C)n2nc(C(=O)Nc3ccccc3N3CCOCC3)nc2n1	1%	8%	-2%	1%	?	/	/	/
